In the library only some 19% were active in any assay of this set; here they are far more common.
uPA surface inh – qHTS for Inhibitors of Cell Surface uPA Generation; cell surface uPA generation assay, qHTS; Potency, µM (titrated, usually from 38.3 µM), for inactives: top-dose activity change, negative = inhibition, actives largely listed as inhibitors; 330,000 compounds, 0.31% hits; AID 540303, 2011; active means well fitted inhibition curve with a large enough effect; inconclusive means small, poorly fitted or top-dose-only effect; inactive means no such curve, though single readings can be large or run the other way; tested in mouse RAW 264.7 cells; further: potency means the concentration at half of the fitted maximal effect; nearly all actives have a fitted effect of over 55% in size
DT40 TDP1 CPT – qHTS for Inhibitors of human tyrosyl-DNA phosphodiesterase 1 (TDP1): qHTS in cells in presence of CPT | chicken DT40 Tdp1-/-;hTDP1 cells + 20 nM CPT, ATP luminescence, 48 h | Potency, µM (highest dose often 46.2 µM), inactives show at the highest dose activity change, negative = growth inhibition, usual class: inhibitors | 420,000 compounds, 12% hits; further: potency means the concentration at half of the fitted maximal effect; nearly all actives have a fitted effect of over 55% in size
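Chicken DT40 Tdp1-/- cells complemented with human TDP1, 400 cells/well, exposed to compounds plus 20 nM camptothecin for at least 48 h at 37 C; viability read as ATP content by CellTiter-Glo luminescence.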
DT40 TDP1 no CPT – qHTS for Inhibitors of human tyrosyl-DNA phosphodiesterase 1 (TDP1): qHTS in cells in absence of CPT. DT40 Tdp1-/- hTDP1 cells, no CPT, ATP luminescence, 48 h. Potency, µM (highest dose often 46.2 µM), for inactives: at the highest dose activity change, negative = growth inhibition, most hits filed as inhibitors. 420,000 compounds, 15% hits. AID 686978, 2013; further: potency means the concentration at half of the fitted maximal effect; nearly all actives have a fitted effect of over 55% in size
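A cellular qHTS used chicken DT40 cells lacking endogenous Tdp1 but carrying stably transfected human TDP1. Compounds were applied without camptothecin, and cell growth kinetics were judged by ATP-dependent luminescence after ≥48 hr.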
IL-1B inflam inh – qHTS for Inhibitors of Inflammasome Signaling: IL-1-beta AlphaLISA Primary Screen; THP-1 LPS/ATP IL-1B secretion, AlphaLISA, 16 h; hits give low values; activity change, % at 57.5 µM; 360,000 compounds, 4.7% hits; AID 743279, 2014; in the data active means activity change below about -50%; inconclusive means mostly about -30% to -49%
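THP-1 cells pretreated 1 hr with compounds (up to 57.5 uM final), then stimulated with LPS (250 ng/mL final) plus ATP (1.25 mM final); secreted IL-1B measured by AlphaLISA after 16 hr, decreased signal indicating inhibition.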
HT1080 IDH1KD tx – qHTS for induction of synthetic lethality in tumor cells producing 2HG: qHTS for the HT-1080-IDH1KD cell line | Potency, µM (doses to about 46.1 µM), for the others: at the highest dose activity, negative = toxicity, hits mostly cytotoxic | AID 686971, 2013 | HT-1080 IDH1 knockdown viability, ATP luminescence, 48 h | 360,000 compounds, 2% hits;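 further: potency means the concentration at half of the fitted maximal effect; 0% = DMSO wells and -100% = cell-free medium wells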
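In this qHTS, HT-1080 cells depleted of IDH1 are exposed for 48 h at 37 °C to compound titrations. Toxicity is scored from CellTiter-Glo luminescence, with DMSO as full viability and medium alone as none.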
HT1080NT lethal – qHTS for induction of synthetic lethality in tumor cells producing 2HG: qHTS for the HT-1080-NT fibrosarcoma cell line; Potency, µM (highest dose often 46.1 µM), for inactives: top-dose activity, negative = less viability, usual class: cytotoxic; AID 686970, 2013; HT-1080-NT fibrosarcoma viability, CellTiter-Glo ATP luminescence, 48 h; 360,000 compounds, 1.6% hits;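 further: NT is the 2HG producing partner of a matched IDH1 knockdown line; potency means the concentration at half of the fitted maximal effect; 0% = DMSO-treated cells and -100% = media-only wells without cells; nearly all actives have a fitted effect of over 55% in size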
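Read-out is CellTiter-Glo luminescence after 10 minutes at room temperature, following 48 hours' compound treatment of HT-1080-NT cells (750 cells/well, RPMI, 5% FBS, 37 degrees C).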
The depositor's hits bear a star; [ ] = remark or other dose. Unless noted, the call rests on the fitted dose curve; in most records, active means well fitted curve in the direction sought with a large enough effect; inconclusive means small, poorly fitted or top-dose-only effect, or another doubt; inactive means no such curve, though single readings can be large; an effect the other way counts as inactive or inconclusive. Unless noted, on the % scale 0 is the no-effect control and ±100 the full control effect.

CC(C)(O)/C=C/C(=O)C(C)(O)C1C(O)CC2(C)C3CC=C4C(C=C(O)C(=O)C4(C)C)C3(C)C(=O)CC12C (stereo not given) was read as uPA surface inh -4%, DT40 TDP1 CPT 0.037µM*, DT40 TDP1 no CPT 0.016µM*, IL-1B inflam inh -103*, HT1080 IDH1KD tx 0.15µM* and HT1080NT lethal 0.65µM*.
Screening Cn1c(=O)oc2cc(S(=O)(=O)N3CCCC(C(=O)N4CCN(c5ccc(Cl)cc5)CC4)C3)ccc21 (stereo not given) returned DT40 TDP1 CPT 5.2µM* and DT40 TDP1 no CPT 1.3µM*.
`CSc1ccc(CN2CCN(C(=O)COc3cccc(C)c3)CC2)cc1` gave uPA surface inh 1%, DT40 TDP1 CPT 16µM*, DT40 TDP1 no CPT 21µM*, IL-1B inflam inh inconclusive, HT1080 IDH1KD tx -20% and HT1080NT lethal -6%.
`CCOC(=O)c1cccc(C2=C(CNC(=O)c3nccs3)[C@H]3CC[C@@H](C2)N3Cc2ccccc2)c1` gave DT40 TDP1 CPT 15µM*, DT40 TDP1 no CPT 23µM*, IL-1B inflam inh 1, HT1080 IDH1KD tx -15% and HT1080NT lethal -8%.
Screening Cn1c(=O)oc2cc(S(=O)(=O)NCCC(=O)NCCc3ccc(Cl)cc3)ccc21 returned DT40 TDP1 CPT inconclusive, DT40 TDP1 no CPT -26%, IL-1B inflam inh 30, HT1080 IDH1KD tx -18% and HT1080NT lethal inconclusive.
`N#Cc1ccc(CN2CC[C@@]3(CCCN(C(=O)Oc4ccccc4)C3)C2)cc1` gave DT40 TDP1 CPT -1% and DT40 TDP1 no CPT inconclusive.
Screening C[N+]1([O-])[C@@H]2CC[C@H]1CC(OC(=O)C(CO)c1ccccc1)C2 (stereo not given in full) returned DT40 TDP1 CPT -3%[21.1 µM] and DT40 TDP1 no CPT -29%[21.1 µM].
Screening COC(=O)C1=C(c2cccc(OC)c2OC)C[C@@H]2CC[C@H]1N2C(=O)NCc1cccc2ccccc12 returned uPA surface inh 16%, DT40 TDP1 CPT inconclusive, DT40 TDP1 no CPT inconclusive, IL-1B inflam inh 0, HT1080 IDH1KD tx -1% and HT1080NT lethal 7%.
Screening O=c1c(F)cn(C2CCCO2)c(=O)n1Cc1c(F)cccc1Cl (stereo not given) returned uPA surface inh 3%, DT40 TDP1 CPT 6%, DT40 TDP1 no CPT inconclusive, IL-1B inflam inh -20, HT1080 IDH1KD tx -5% and HT1080NT lethal -4%.
Screening O=C(CCCc1ccc(N(CCCl)CCCl)cc1)NCc1ccccc1 returned DT40 TDP1 CPT 0.73µM*, DT40 TDP1 no CPT 0.73µM*, IL-1B inflam inh 47, HT1080 IDH1KD tx 23µM* and HT1080NT lethal inconclusive.
`N#CC12CNCC1CN=N2` (stereo not given) gave uPA surface inh -6%, DT40 TDP1 CPT -1%, DT40 TDP1 no CPT 5%, IL-1B inflam inh 3, HT1080 IDH1KD tx 15% and HT1080NT lethal 11%.
`Cc1ccc(OCC(=O)N2CCN(Cc3ccc(F)cc3)CC2)cc1` gave DT40 TDP1 CPT -10% and DT40 TDP1 no CPT -22%.
Screening COc1ccc(OCC(=O)N2CCN(Cc3nc4cc([N+](=O)[O-])ccc4n3C)CC2)cc1 returned uPA surface inh -6%, DT40 TDP1 CPT 15µM*, DT40 TDP1 no CPT inconclusive, IL-1B inflam inh -8, HT1080 IDH1KD tx -6% and HT1080NT lethal -7%.
O=C1C(c2ccccc2)=C(N2CC2)c2ccccc21 was read as uPA surface inh -3%, DT40 TDP1 CPT inconclusive, DT40 TDP1 no CPT inconclusive, IL-1B inflam inh -11, HT1080 IDH1KD tx -4% and HT1080NT lethal 5%.
`COC(=O)C1=C(c2cccc(OC)c2OC)C[C@@H]2CC[C@H]1N2C(=O)NC(C)C` gave uPA surface inh 11%, DT40 TDP1 CPT inconclusive, DT40 TDP1 no CPT -14%, IL-1B inflam inh 15, HT1080 IDH1KD tx 8% and HT1080NT lethal 6%.
`COc1cc([N+](=O)[O-])cc([N+](=O)[O-])c1N` gave DT40 TDP1 CPT -5% and DT40 TDP1 no CPT -20%.
`CCSc1nnc(NC(=O)c2cccn(Cc3ccccc3Cl)c2=O)s1` gave DT40 TDP1 CPT 2% and DT40 TDP1 no CPT 11%.
CC1CN2C(=O)C1(c1ccccc1)C(=O)NC2=S (stereo not given) was read as DT40 TDP1 CPT -8%, DT40 TDP1 no CPT -20%, IL-1B inflam inh 10, HT1080 IDH1KD tx 9% and HT1080NT lethal 7%.
`CCOP(=O)(OCC)c1cccc(P(=O)(c2ccccc2)c2ccccc2)c1O` gave uPA surface inh 0%, DT40 TDP1 CPT -120%, DT40 TDP1 no CPT inconclusive, IL-1B inflam inh 55, HT1080 IDH1KD tx -7% and HT1080NT lethal inconclusive.
Screening COc1ccc(NC(=O)CSc2nc(-c3cccs3)cc(C(F)(F)F)n2)cc1Cl returned DT40 TDP1 CPT 16µM* and DT40 TDP1 no CPT 23µM*.
`O=C(NCCCN1CC1)Nc1cccc2ccccc12` gave uPA surface inh -1%, DT40 TDP1 CPT 1.6µM*, DT40 TDP1 no CPT 7.3µM*, IL-1B inflam inh -11, HT1080 IDH1KD tx -17% and HT1080NT lethal 1%.
For O=C1C=CC2C3C(=O)N(c4ccccc4)C(=O)C3C1N2Cc1ccccc1 (stereo not given) the results were uPA surface inh -1%, DT40 TDP1 CPT 2.1µM*, DT40 TDP1 no CPT 2.3µM*, IL-1B inflam inh -97*, HT1080 IDH1KD tx 10µM* and HT1080NT lethal inconclusive.
COc1ccccc1-n1c(-c2cccs2)nc2ccccc2c1=O was read as uPA surface inh 16%, DT40 TDP1 CPT 15µM*, DT40 TDP1 no CPT 13µM*, IL-1B inflam inh 63, HT1080 IDH1KD tx 6% and HT1080NT lethal 0%.
